Screening data deposited in PubChem BioAssay by National Center for Advancing Translational Sciences (NCATS).
TRPV1 PAM = human TRPV1 potentiation | Q8NER1 | TRPV1-expressing cells, Fluo-8 calcium influx, capsaicin EC20 potentiation | potentiation, % at 8.33 µM | 320,000 tested, 0.02% active; in the data active = potentiation above about 80%; inconclusive = between about 30% and that limit; note: 0% is about no effect
Target sequence (Q8NER1 whole entry, looked up): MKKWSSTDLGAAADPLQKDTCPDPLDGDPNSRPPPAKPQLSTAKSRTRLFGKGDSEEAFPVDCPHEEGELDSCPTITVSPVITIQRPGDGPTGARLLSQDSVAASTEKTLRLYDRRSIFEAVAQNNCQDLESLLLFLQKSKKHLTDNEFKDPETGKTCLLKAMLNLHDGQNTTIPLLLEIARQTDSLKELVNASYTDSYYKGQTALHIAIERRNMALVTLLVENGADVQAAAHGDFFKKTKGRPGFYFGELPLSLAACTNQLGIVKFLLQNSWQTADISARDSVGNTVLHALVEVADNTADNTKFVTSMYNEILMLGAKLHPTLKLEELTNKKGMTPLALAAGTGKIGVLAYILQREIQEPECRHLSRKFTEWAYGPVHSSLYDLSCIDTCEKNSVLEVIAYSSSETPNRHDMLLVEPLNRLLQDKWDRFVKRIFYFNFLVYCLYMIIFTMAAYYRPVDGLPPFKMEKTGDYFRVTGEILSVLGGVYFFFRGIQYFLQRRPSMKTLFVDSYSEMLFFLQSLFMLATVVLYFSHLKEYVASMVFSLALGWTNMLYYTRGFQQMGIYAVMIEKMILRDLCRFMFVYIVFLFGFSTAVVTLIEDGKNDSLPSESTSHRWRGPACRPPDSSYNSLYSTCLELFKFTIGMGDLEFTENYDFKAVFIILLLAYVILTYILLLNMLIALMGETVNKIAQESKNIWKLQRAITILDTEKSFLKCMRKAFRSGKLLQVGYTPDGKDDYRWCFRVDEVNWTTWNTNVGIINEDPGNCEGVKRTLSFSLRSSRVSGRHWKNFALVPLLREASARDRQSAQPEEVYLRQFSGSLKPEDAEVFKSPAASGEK
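Fluo-8 calcium influx in TRPV1-expressing cells, kinetic read (ex 480/em 520 nm). Compound added and read 3 min for agonist activity, followed by capsaicin at EC20 final and 2 min further read for enhancement.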
TRPV1 agonist = activates the human vanilloid receptor TRPV1; TRPV1-expressing cells, Fluo-8 calcium influx, agonist mode; Q8NER1; activation, % at 8.33 µM; 320,000 tested, 0.19% active; in the data active = activation above about 80%; inconclusive = between about 30% and that limit; note: 0% is about no effect
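TRPV1-expressing cells were cultured overnight at 35.5C and loaded with Fluo-8 calcium dye for 40 to 90 min at room temperature. After a 10 s baseline, compound was added and calcium influx was read kinetically for 3 min (ex 480/em 520 nm).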
KCNH2 3.1 block = inhibitors of human KCNH2 3.1 potassium channel isoform; U2OS KCNH2 3.1, thallium flux FluxOr; stronger effect = lower value; activity change, % (tested at about 1.8 µM); 340,000 tested, 0.95% active;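 active = maximum activity change below -70%; inconclusive = maximum activity change from -70% to -50%; inactive = maximum activity change above -50%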;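 note: thallium influx rate constant from kinetic fluorescence after stimulation buffer; % is set by controls: 0 for no effect and ±100 for the full control effect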
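U2OS cells transduced with KCNH2 3.1 mutant virus (1.77 x 10^8 /mL, 4 h), plated overnight at 37 C, loaded 45 min with FluxOr dye plus Red40 quencher. Thallium flux rate constant from kinetic reads after stimulation buffer, normalised to controls.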
hERG WT inh = blocks the wildtype human KCNH2 potassium channel | Q12809 | U2OS, BacMam KCNH2, thallium flux FluxOr; stronger effect = lower value | activity change, % at 1.84 µM | 340,000 tested, 0.37% active;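 active = maximum activity change below -70%; inconclusive = maximum activity change between -70% and -50%; inactive = maximum activity change above -50%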; note: % is set by controls: 0 for no effect and ±100 for the full control effect
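U2OS cells transduced with wild-type KCNH2 virus are loaded with FluxOr dye for 45 min, and thallium flux is measured in kinetic reads before and after stimulation buffer. Rate constants are normalized to DMSO controls.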
MBNL1-CUG inh = inhibitors of human MBNL1 binding to CUG repeat RNA; TR-FRET MBNL1-His/biotin-(CUG)12 binding, 665/545 ratio; Potency, µM (top dose mostly 57.5 µM), for inactives: top-dose activity change, negative = inhibition, usual class: inhibitors; 280,000 tested, 0.036% active; active = well fitted inhibition curve with a large enough effect in the signal ratio, with a control signal flat, not every such curve was filed as active; inconclusive = small, poorly fitted or top-dose-only effect, or effect the other way, or a change in a side signal; inactive = no such curve, though single readings can be large or run the other way; the % refers to the signal ratio; note: potency is the fitted concentration of half-maximal effect; % is set by controls: 0 for no effect and ±100 for the full control effect
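TR-FRET readout: Ex 340 nm, 665/545 nm emission ratio, normalized to buffer-only (basal) and MBNL1-(CUG)12 controls. Complex of MBNL1-His with Biotin-(CUG)12, compounds 92 nM–58 uM, incubated 60 min at room temperature.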
Numbers without * were called inactive; ? = inconclusive; . = no result shown. Rows were chosen to be rich in hits. Some 1.3% of all compounds tested hit in one or more screens of this group.

SMILES	TRPV1 PAM	TRPV1 agonist	KCNH2 3.1 block	hERG WT inh	MBNL1-CUG inh
COc1ccccc1CN1CCCC(C(=O)c2ccccc2OC)C1 (stereo not drawn)	0.3	6.5	-18.9	3.7	-1.1%
CN1CCN(c2ccc(Cl)cc2N)CC1	-3.5	-1.2	-12.8	-5.3	1.0%
Cc1ccc(S(=O)(=O)c2nc(-c3ccccc3Cl)oc2N(C)C2CCN(C)CC2)cc1	.	.	-80.1*	?	.
CCOC(=O)C1(CCc2ccccc2)CCN(Cc2cccc3cnccc23)CC1	-5.7	-4.3	?	5.0	10.8%
O=[N+]([O-])c1ccc(N(CCO)CCO)c2c1no[n+]2[O-]	.	.	-92.0*	-33.8	.
CN1CC=C(/C=C/c2ccc(-c3ccccc3)cc2)CC1	-0.7	2.0	-90.4*	7.8	?
CCOc1cc2c(cc1OCC)-n1cccc1C(c1ccc(OC(F)F)cc1)NC2 (stereo not drawn)	23.6	2.2	-81.9*	-13.3	-1.9%
CC1([N+](=O)[O-])COP(=O)(NC2CCCC2)OC1 (stereo not drawn)	.	.	-0.6	-3.7	.
Cc1ccc(C(=O)N[C@@H](C)CN2C3=NC[C@H](Cc4ccccc4)N3C[C@H]2Cc2ccc(O)cc2)cc1Br	?	-1.5	-11.7	-84.8*	-17.9%
O=C(COc1ccc(Br)cc1)N1CCN(Cc2c[nH]c3ccccc23)CC1	-12.2	25.6	-71.6*	-79.9*	4.3%
CN(C)CCSCc1nnc2n1-c1ccc(Cl)cc1C(c1ccccc1Cl)=NC2	.	.	-76.5*	-31.7	.
CCOC(=O)C1(CCOc2ccccc2)CCN(C2Cc3ccccc3C2)CC1	1.2	2.0	-121.1*	-10.8	-2.8%
Cc1ccc(-c2nc(N(C)C3CCN(C)CC3)c3ccccc3n2)cc1	-0.8	2.6	7.7	-2.7	-14.9%
O=P(Nc1ccccc1)(Oc1ccccc1)Oc1ccccc1	-3.8	20.5	7.3	28.5	-4.7%
O=P(NC(c1ccccc1)c1ccccc1)(Oc1ccccc1)Oc1ccccc1	-5.2	18.8	-88.2*	23.4	-3.5%
O=C(CN1CC=C(c2ccccc2)CC1)NC(=O)NCc1ccco1	-8.4	-0.8	-90.3*	-8.2	12.4%
COc1ccc(NP(=O)(Oc2ccc(Cl)cc2)Oc2ccc(Cl)cc2)cc1OC	5.4	2.5	-112.6*	-29.5	.
Cn1c(O)c(/C=C/C=Nc2ccccc2)c(=O)n(C)c1=O	-11.8	14.5	0.8	-87.7*	23.1%
COC(=O)C(O)(c1ccc(N=Cc2ccccc2O)c(C)c1)C(F)(F)F (stereo not drawn)	-1.6	1.7	5.2	-112.9*	-0.5%
CNC(=O)COC(=O)c1ccc(-c2nc3ccccc3s2)s1	0.0	9.0	21.0	-1.5	?
CC(Cc1ccccc1)NCc1ccccc1O (stereo not drawn)	-1.4	0.9	11.0	3.2	-9.4%
CCOC(=O)C1(c2ccccc2)CCN(CCC(C#N)(c2ccccc2)c2ccccc2)CC1	.	.	-88.0*	-44.7	.
COc1ccc(/C=C/C2=CCN(C)CC2)cc1	12.7	-0.6	9.0	1.5	?
O=C(c1cc([N+](=O)[O-])ccc1N1CCNCC1)N1CCOCC1	-10.6	2.0	-0.1	-2.9	29.8%
O=C(NC1CCCCC1)N1Cc2ccccc2-n2nncc2C1	.	.	5.2	5.1	.
SMILES	TRPV1 PAM	TRPV1 agonist	KCNH2 3.1 block	hERG WT inh	MBNL1-CUG inh
O=C(Nc1c[nH]c(=O)[nH]c1=O)c1cc([N+](=O)[O-])cc([N+](=O)[O-])c1	2.0	-1.4	2.4	-3.4	?
CCC(=Nc1ccc2c(c1)CCC2)c1c(O)n(-c2ccc(OC)cc2)c(=O)[nH]c1=O	-7.8	2.8	3.9	-104.3*	3.5%
CC(C)(CN)CC(=O)O	3.7	-4.1	8.1	-254.3*	.
C=CCC1(CCCCC)C(=O)NC(=S)NC1=O	.	.	9.4	-81.5*	.
O=c1cc(CN2CCNCC2)nc2sccn12	-5.0	-0.3	5.8	-4.2	-3.0%
COc1cc(CC(=O)N2C[C@H]3C[C@@H](C2)c2cccc(=O)n2C3)cc(OC)c1OC	-1.2	2.6	1.3	-199.1*	.
COC(=O)C1=C(C)NC(=S)NC1c1ccc(N(CCCl)CCCl)cc1Cl (stereo not drawn)	.	.	.	-13.5	.
Cc1nn(Cc2ccccc2)c(Cl)c1C(=O)Nc1ccc(OC(F)(F)F)cc1	-9.3	?	-8.1	-14.0	-2.6%
Nc1nnc(Sc2ncccc2[N+](=O)[O-])s1	-3.6	-1.9	-2.3	-5.4	?
COc1ccc(CN2CC=C(c3ccc(F)cc3)CC2)cc1Br	-2.8	1.6	-139.2*	11.1	-1.8%
CCOc1cc2c(cc1OCC)-n1cccc1C(c1ccc(C(C)C)cc1)NC2 (stereo not drawn)	18.7	1.0	-11.7	5.1	-7.7%
CN1C[C@H](CO)C[C@@H]2c3cccc4[nH]cc(c34)C[C@H]21	13.7	0.1	1.7	-3.8	?
O=C(Nc1ccc(Br)cc1C(=O)O)c1ccc2c(c1)C(=O)N(Cc1ccccc1)C2=O	8.3	1.8	-1.2	-0.3	?
COC(=O)C1=C(c2cccc(OC)c2OC)C[C@@H]2CC[C@H]1N2C(=O)NCc1ccc(F)cc1	.	.	-126.4*	-1.2	.
CN1[C@@H]2CCC[C@H]1CC(=O)C2	.	.	-8.7	1.1	.
Cn1c(O)c(C=Nc2ccccc2)c(=O)n(C)c1=O	-0.1	2.2	-1.8	8.2	1.7%
COC(=O)C1=C(c2ccc(C(C)=O)cc2)C[C@@H]2CC[C@H]1N2C(=O)N1CCCCC1	-2.8	0.8	-4.5	12.7	.
CCOC(=O)C1(c2ccccc2)CCN(CCC(=O)Nc2ccc(OC)cc2)CC1	.	.	-31.9	55.9	.
CN1CCN(c2ccc(N)cc2Cl)CC1	84.9*	-14.3	0.1	-2.1	-8.1%
CCN1/C(=C/C=C/C2=[N+](CC)c3ccccc3C2(C)C)C(C)(C)c2ccccc21	.	.	-77.1*	-130.6*	.
CC(Cc1ccccc1)NCC(=O)Nc1cc(N(C)C)nc2ccccc12 (stereo not drawn)	-15.9	17.1	-100.3*	2.0	-10.4%
COc1ccc(OC)c(NP(=O)(Oc2ccc(Cl)cc2)Oc2ccc(Cl)cc2)c1	-0.6	?	7.1	-11.3	.
